Laboratory results: the supplement of paper PMC5940239

What was measured:
[1] = tested on: Madurella mycetomatis MM55; details: 7 days
[2] = tested on: Madurella mycetomatis MM55; assay: IC90; higher = less potent; details: 7 days
[3] = tested on: Madurella mycetomatis MM55; assay: percent growth relative to solvent control; higher = less inhibition, active = 20 or less; details: 100 µM; 7 days

SMILES | IC50 [1] [µM] | IC90 [2] [µM] | percent growth [3]
COc1ccc(-c2onc(C(F)(F)F)c2-c2ccc(Cl)cc2)c(O)c1 | 8.8 | 16.8 | 3.39% (active)
N=C(N)c1ccc(-c2cc(-c3ccccc3)on2)cc1 | 52.1 | 90.2 | -0.237% (active)
O=C(c1ccc(F)cc1)N(CCNc1ccccc1)c1ccccc1 | 66.8 | 100 | 6.35% (active)
COc1cc(C2=NCCN2)cc2cc(-c3ccc(C4=NCCN4)cc3)oc12 | 48.3 | 88.8 | -1.77% (active)
O=C(Nc1ccc(N2CCNCC2)nc1)c1oc(-c2ccccc2)nc1C(F)(F)F | 37.9 | 85.3 | -3.61% (active)
Cc1ccc2c(c1C)NC(=O)C21NN=C(c2ccccc2)S1 (centres undefined) | 37.9 | 61.2 | 4.4% (active)
O=C(Nc1nnc(-c2ccc(Cl)cc2)o1)c1cccc(C(F)(F)F)c1 | 10.6 | 39.2 | 3.76% (active)
Cc1nnc(NCc2cccc(Cl)c2)c2ccccc12 | 29.1 | 62.8 | -0.336% (active)
OCc1ccc(-c2cncc(Nc3cccc(Cl)c3)c2)cc1 | 63.6 | 98.2 | 7.76% (active)
CCc1ccc(S(=O)(=O)Nc2cc(CN3CCN(CCC(C)C)CC3)ccc2C)cc1 | 59.9 | 91.5 | -0.809% (active)
Cc1ccc(-c2nc(CN(Cc3ccccn3)C(C)C)cs2)o1 | 53.9 | 90 | 0.31% (active)
O=C(Nc1ccccc1)c1ccc(-c2cc3ccncc3cc2OC2CCNCC2)s1 | 54.3 | 87.4 | -5% (active)
CC(C)NCC(=O)Nc1cccc(C(=O)Nc2cccc(C(F)(F)F)c2)c1 | 62 | 93.7 | 2.17% (active)
c1csc(-c2cnc3sc(NCC4CCOCC4)nn23)c1 | 62.6 | 95.5 | 4.52% (active)
CC1=NN(c2nc3ccccc3s2)C(=O)C1Cc1cccc2ccccc12 (centres undefined) | 62.1 | 93 | 1.31% (active)
CC(=O)Nc1ccc(-c2noc(CC3CCCN(Cc4cccc(F)c4C)C3)n2)cc1 (centres undefined) | 66.2 | 94.5 | 1.89% (active)
O=C(NCCc1ccccc1)c1cc(-c2cccnc2)cnc1NCC1CC1 |  | 92.4 | 1.69% (active)
Nc1nc2ccc(-c3cncc(Oc4ccc(F)cc4)c3)cc2[nH]1 | 40.7 | 85.8 | -2.72% (active)
N=C(N)Nc1ccc(-c2ccc(-c3ccc(N=C(N)N)c(Cl)c3)o2)cc1Cl | 61.6 | 88.5 | -8.11% (active)
c1ccc(Oc2ccc(-c3cc(CN4CCOCC4)[nH]n3)cc2)cc1 | 65.4 | 95.6 | 3.77% (active)
CC(C)n1nc(-c2cc3c(Cl)cccc3[nH]2)c2c(N)ncnc21 | 52.5 | 89 | -3.21% (active)
CNc1nnc(Sc2cnn(-c3ccccc3)c(=O)c2Cl)s1 | 54.9 | 90.8 | -0.261% (active)
Cc1cccc(Cn2ccc(NC(=O)c3ccc4c(c3)OCO4)n2)c1 | 60.1 | 90.7 | -0.936% (active)
Cc1nn(C(=O)Nc2cccc(C(F)(F)F)c2)c(C)c1Sc1ncccn1 | 68.5 | 94 | 1.34% (active)
c1ccc(Oc2ccc(-c3cc(N4CCOCC4)[nH]n3)cc2)cc1 | 56.9 | 95.2 | 5.11% (active)

SMILES | IC50 [1] [µM] | IC90 [2] [µM] | percent growth [3]
Cc1nc(-c2ccccn2)nc(N(C)CCc2ccccc2)c1Cl | 9.25 | 17.8 | 2.82% (active)
Cc1ccc2[nH]c(C3CCCNC3)c(-c3ccncc3)c2c1 (centres undefined) | 52.1 | 89.4 | 0.356% (active)
c1ccc(-c2nc(NC3CCCCC3)cc(C3CC3)n2)nc1 | 10.3 | 18.8 | 2.69% (active)
FC(F)(F)c1cc(NCCc2ccccc2)nc(-c2ccccn2)n1 | 55.5 | 91.1 | -0.699% (active)
COc1ccc(CCN2CCC(NCc3cccc(N(C)C)c3)CC2)cc1 | 24.5 | 51.7 | -0.197% (active)
N#CCN(CCCCN1CCN(c2ccc(F)cc2)CC1)C(=O)OCc1ccccc1 | 64.3 | 93.7 | 1.57% (active)
O=C(Nc1nc(-c2ccccn2)cs1)c1cncn1-c1ccccc1 | 10.8 | 40.8 | 1.78% (active)
CN1CCCC1CCO[C@](C)(c1ccccc1)c1ccc(Cl)cc1 (some centres undefined) | 9.85 | 18.3 | -0.386% (active)
Cc1[nH]c2ccccc2c1C(c1cccs1)N1CCN(C)CC1 (centres undefined) | 12.7 | 47 | 4.92% (active)
COc1ccc(-c2cc(NC(=O)c3ccc(F)cc3Cl)ccc2OC)cc1 | 31.4 | 53 | 19.5% (active)
CC(C)(C(=O)Nc1ccc(F)cc1)n1cc(-c2ccccc2F)cn1 | 56.2 | 96.1 | 6.9% (active)
Brc1cncc(-c2cc(NCCCn3ccnc3)nc(-c3ccccc3)n2)c1 | 55 | 90.8 | -0.251% (active)
CC[P](CC)(CC)=[Au][S][C@H]1O[C@@H](COC(C)=O)[C@H](OC(C)=O)[C@@H](OC(C)=O)[C@@H]1OC(C)=O | 17.1 | 45.8 | 3.51% (active)
c1ccc(Oc2ccc(-c3cc(N4CCNCC4)[nH]n3)cc2)cc1 | 35.1 | 81.3 | 0.718% (active)
O=C1COCc2ccc(Br)cc2N1Cc1ccc(C(F)(F)F)cc1 | 45 | 95.4 | 9.1% (active)
Nc1nccc2ccc(-c3ccc4nccn4c3)cc12 | 53.9 | 89.2 | -2.88% (active)
Cc1cccc(-c2nc(Nc3ccncn3)c3sccc3n2)n1 | 35.2 | 88.1 | 1.77% (active)
CN1CCN(CCCOc2ncc(Nc3ncc(-c4ccc(C(F)(F)F)c(F)c4)nc3C(N)=O)cn2)CC1 | 25.7 | 85.2 | -0.0728% (active)
COc1ccc(-c2cnc3cnc(-c4cccc(OC(C)C)c4)cn23)cc1 | 43.6 | 95 | 6.18% (active)
O=C(COc1cccc(F)c1)Nc1nc(-c2ccccn2)cs1 | 8.85 | 16.1 | 0.599% (active)
O=C(Nc1cccc(Cl)c1)c1cnc(N2CCN(c3ccncc3)CC2)c(Cl)c1 | 9.3 | 19.6 | 6.08% (active)
COC(=O)C1=C(C)NC(C)=C(C(=O)OC(C)C)C1c1cccc2nonc12 (centres undefined) | 45.1 | 87.6 | -1.92% (active)
CN1CCN(c2nccc3[nH]c(-c4cccc(F)c4)cc23)CC1 | 50.5 | 93 | 3.26% (active)
Cc1cc(C)n(-c2ccc(NC(=O)C3CCN(Cc4cnc(C)s4)CC3)cc2)n1 | 48.8 | 92.5 | 1.64% (active)
CCCCc1ccc(C(=O)Nc2nccc3ccccc23)nc1 | 54.6 | 86 | -1.16% (active)

SMILES | IC50 [1] [µM] | IC90 [2] [µM] | percent growth [3]
O=C(Nc1nnc(-c2ccc(Cl)s2)o1)c1ccc(Cl)s1 | 54.3 | 93.7 | 3.26% (active)
O=C(NC1CCN(c2ccnc3ccccc23)C1)c1cccc(C(F)(F)F)c1 (centres undefined) | 61.6 | 94.8 | 3.94% (active)
O=C(NC1CC1)c1ccc(N2CCOc3ccc(Cl)cc32)s1 | 34.5 | 51.8 | -2.78% (active)
O=C(Nc1cccc(-c2ccc(NCCCN3CCCC3)nc2)c1)c1ccccc1 | 53.1 | 90.9 | -1.11% (active)
Cc1cc(OCC(=O)NCc2ccccc2)c2cc(Br)ccc2n1 | 67.9 | 100 | 15.1% (active)
Cc1ccc(NC(=O)CC2COc3ccccc3O2)cc1Cl (centres undefined) | 51.9 | 91.3 | 1.24% (active)
c1ccc(-c2cc(N3CCCCC3)c3ccccc3n2)nc1 | 60 | 92.4 | 0.766% (active)
Cc1ccc2nc(Cl)c(CNCc3cccs3)cc2c1 | 37.5 | 54.5 | -0.463% (active)
Cc1cc(C)nc(-n2nc(C)cc2Nc2ccccc2)n1 | 58.1 | 91.3 | -0.531% (active)
CNCCC(Oc1ccc(C(F)(F)F)cc1)c1ccccc1 (centres undefined) | 10.1 | 18.6 | 1.78% (active)
CN1CCC(NCc2cccc(-c3ccc(S(=O)(=O)NCc4ccccc4)cc3)c2)CC1 | 40.8 | 92 | 3.47% (active)
Cc1cc(NCC(C)C)c2n[nH]c(-c3ccccc3)c2n1 | 52.5 | 89.3 | -1.5% (active)
CC(c1cc(Cl)cc(Cl)c1)N(C)c1ncc2c(N)nc(N)nc2n1 (centres undefined) | 46.5 | 90.7 | 5.31% (active)
Oc1c(I)cc(I)c2cccnc12 | 2.55 | 4.65 | -2.46% (active)
Cc1nc(-c2ccccn2)nc(N2CCC(Cc3ccccc3)C2)c1Cl (centres undefined) | 5.1 | 13.7 | 6.94% (active)
COc1cccc(-n2nnnc2S(C)(=O)=O)c1 | 59.9 | 92.6 | 1.2% (active)
COc1ccc(C2=NN(C3CCCCCC3)C(=O)[C@@H]3CC=CC[C@H]23)cc1OCCCCOc1ccc(-c2nn[nH]n2)cc1 | 18.6 | 53.5 | -1.09% (active)
CC(C)(C)C1CCC(CC2=C(O)C(=O)c3ccccc3C2=O)CC1 (centres undefined) | 66.8 | 92.7 | -0.835% (active)
c1ccc(C[C@@H]2CN(c3nccc(Oc4ccc(-n5ccnc5)cc4)n3)CCN2)cc1 | 58.9 | 91.2 | -0.802% (active)
COc1ccc(C2=NN(C3CCCCCC3)C(=O)C2(C)C)cc1OCCCCOc1ccc(-c2nn[nH]n2)cc1 | 50.9 | 90.9 | 0.849% (active)
CCCCOC(=O)Nc1cc2nc(C3CCCCC3)[nH]c2cc1N1CCCC1 | 11.6 | 18.4 | 7.67% (active)
O=C(Nc1ccc(N2CCNCC2)cc1)c1ccn2ncc(-c3cccc(Cl)c3)c2n1 | 2.95 | 4.9 | 8.12% (active)
Cc1cnc(N2CCN[C@@H](Cc3ccccc3)C2)nc1Oc1ccc(-n2ccnc2)cc1 | 10.7 | 20.8 | 3.67% (active)
COc1cc(CN2CCC3(C=Cc4ccccc43)CC2)cc2c1OCO2 | 28 | 91.5 | 4.12% (active)
CC(C)=CCC/C(C)=C\CNCCNC1C2CC3CC(C2)CC1C3 (centres undefined) | 10.2 | 19.8 | 2.78% (active)
